Most compounds without a hit are left out; they make up all but 6.7% or so of the library.
C diff growth – blocks growth of Clostridium difficile | AID 1259249 | growth activity, negative = inhibition, % at 16 µg/mL (by protocol) | Clostridium difficile clinical isolate growth, OD600, 24 h; active compounds read low | 86,000 tested, 0.25% active;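 active means mean growth activity at or below -80% and every replicate also at or below -80%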
T cruzi growth-1 – blocks T. cruzi growth in NIH3T3 culture. T. cruzi beta-gal in NIH3T3, GalScreen luminescence, 90 h. inhibition, % at 8.34 µM. 77,000 tested, 5.9% active. AID 624255;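 active means mean inhibition above about 93%, with at least 55% of replicates each passing it, limit read from the data, passing the limit was not always enough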
Pf Dd2 inh – inhibitors of Plasmodium falciparum Dd2 growth; P. falciparum Dd2 growth, SYBR Green, 72 h; active compounds read low; activity change, % at 10 µM; 94,000 tested, 2.3% active; AID 1159554; in the data active means activity change below about -80%
T cruzi growth-2 – inhibitors of T. cruzi proliferation | AID 651739 | inhibition, % at 8.35 µM | shares compounds with T cruzi growth-1 | 5,600 tested, 72% active | T. cruzi beta-gal in NIH3T3, GalScreen luminescence, 90 h;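 active means mean replicate inhibition above about 95% and at least 55% of replicates individually reaching it, limit read from the data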
T cruzi growth-3 – Trypanosoma cruzi proliferation inhibition; shares compounds with T cruzi growth-1; T. cruzi beta-gal in NIH3T3, GalScreen luminescence, 90 h; inhibition, % at 2.09 µM; 5,600 tested, 21% active; AID 651740;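 active means mean inhibition above about 95%, with at least 55% of replicates also reaching it, limit read from the data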
NIH3T3 tox – NIH/3T3 (mouse) viability loss. shares compounds with T cruzi growth-1. NIH/3T3 viability, CellTiter-Glo ATP luminescence, 90 h. cytotoxicity (signal decrease), % at 8.35 µM. 5,600 tested, 14% active. AID 651742;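 active means mean signal decrease across replicates above about 35% based on untreated-well scatter, with enough replicates individually passing, limit read from the data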
NIH3T3 tox 2 – kills mouse NIH/3T3 fibroblasts | shares compounds with T cruzi growth-1 | NIH/3T3 viability, CellTiter-Glo ATP luminescence, 90 h | inhibition, % at 24.9 µM | 5,600 tested, 56% active;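 active means mean loss of cell viability signal at or above a set limit, and enough replicates individually reaching it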
Hits are given with their value.

What do the screens show for `CCC(=O)Nc1ccc2c(c1)C(=O)N(C)[C@H]1CC[C@H](CC(=O)NCc3ccccc3Cl)O[C@@H]1CO2`?
C diff growth: inactive; T cruzi growth-1: inactive; Pf Dd2 inh: inactive

What do the screens show for `C[C@@H]1CCCCO[C@H](CN(C)Cc2ccc(Cl)c(Cl)c2)[C@H](C)CN([C@@H](C)CO)C(=O)c2cc(NC(=O)Nc3ccc(F)cc3)ccc2O1`?
T cruzi growth-1: 106.2; Pf Dd2 inh: -84.7; T cruzi growth-2: 99.1; T cruzi growth-3: 110.4; NIH3T3 tox: inactive; NIH3T3 tox 2: inconclusive

How did COc1ccc(S(=O)(=O)N(C)C[C@H]2OCc3cnnn3CCCC(=O)N([C@@H](C)CO)C[C@H]2C)cc1 do in these assays?
C diff growth: inactive; T cruzi growth-1: inconclusive; Pf Dd2 inh: inactive; T cruzi growth-2: inactive; T cruzi growth-3: inactive; NIH3T3 tox: inactive; NIH3T3 tox 2: inactive

How did COc1ccc(NC(=O)Nc2ccc3c(c2)[C@H]2C[C@H](CC(=O)NCCc4ccccc4)O[C@H](CO)[C@H]2O3)cc1 do in these assays?
C diff growth: inactive; T cruzi growth-1: 148.9; Pf Dd2 inh: inactive; T cruzi growth-2: 109.2; T cruzi growth-3: inactive; NIH3T3 tox: inactive; NIH3T3 tox 2: inactive

How did C[C@H]1CN([C@@H](C)CO)S(=O)(=O)c2ccc(-c3cccc(C#N)c3)cc2O[C@H]1CN(C)C(=O)Nc1cc(F)ccc1F do in these assays?
C diff growth: inactive; Pf Dd2 inh: inactive

How did Cc1noc(C)c1S(=O)(=O)Nc1ccc2c(c1)C(=O)N([C@H](C)CO)C[C@H](C)[C@@H](CN(C)C(=O)Nc1ccccc1)OCCCC[C@H](C)O2 do in these assays?
C diff growth: inactive; T cruzi growth-1: inactive; Pf Dd2 inh: inactive

How did C[C@H]1CCCCO[C@H](CN(C)S(=O)(=O)c2ccc(Cl)cc2)[C@@H](C)CN([C@@H](C)CO)C(=O)c2cc(NC(=O)Cc3ccccc3)ccc2O1 do in these assays?
C diff growth: inactive; T cruzi growth-1: 112; Pf Dd2 inh: -81; T cruzi growth-2: 103; T cruzi growth-3: inactive; NIH3T3 tox: inactive; NIH3T3 tox 2: inactive

Results for O=C(Nc1ccc(-c2ccccc2)cc1)[C@H]1[C@H](CO)[C@H]2Cn3c(cccc3=O)[C@H]2N1CC1CCOCC1 ?
C diff growth: inactive; T cruzi growth-1: inactive; Pf Dd2 inh: inactive

Results for O=S(=O)(Cc1ccccc1)N1CCCCN2[C@@H](CO)[C@H](c3ccc(-c4cncnc4)cc3)[C@@H]2C1 ?
C diff growth: inactive; T cruzi growth-1: inactive; Pf Dd2 inh: inactive

What do the screens show for `O=C(Nc1cccc(Cl)c1)N[C@H]1CC[C@H](CCNC(=O)C2CCCCC2)O[C@H]1CO`?
C diff growth: inactive; T cruzi growth-1: inactive; Pf Dd2 inh: inactive

How did CN1C(=O)c2cc(NS(=O)(=O)c3cccc(F)c3)ccc2OC[C@H]2O[C@H](CC(=O)O)CC[C@@H]21 do in these assays?
C diff growth: inactive; T cruzi growth-1: inactive; Pf Dd2 inh: inactive

Results for Cc1noc(C)c1S(=O)(=O)Nc1ccc2c(c1)CC(=O)N([C@@H](C)CO)C[C@@H](C)[C@H](CN(C)Cc1ccc(Oc3ccccc3)cc1)O2 ?
C diff growth: inactive; T cruzi growth-1: inconclusive; Pf Dd2 inh: inactive; T cruzi growth-2: 109; T cruzi growth-3: inactive; NIH3T3 tox: inactive; NIH3T3 tox 2: 104

Results for CO[C@@H](CN(C)C(=O)Nc1ccc(C(F)(F)F)cc1)[C@H](C)CN(Cc1ccccc1Cl)[C@H](C)CO ?
T cruzi growth-1: inactive; Pf Dd2 inh: inactive

Results for C[C@H]1CN([C@@H](C)CO)C(=O)c2cccc(NS(=O)(=O)c3ccc(Cl)cc3)c2O[C@@H]1CN(C)Cc1ccncc1 ?
C diff growth: inactive; T cruzi growth-1: inactive; Pf Dd2 inh: inactive

How did CN(C)CC(=O)N1CCCCN2[C@H](CO)[C@@H](c3ccc(-c4cncnc4)cc3)[C@H]2C1 do in these assays?
C diff growth: inactive; T cruzi growth-1: inactive; Pf Dd2 inh: inactive

What do the screens show for `COc1ccc(CN(C)C[C@@H]2Oc3ccc(NC(=O)C4CC4)cc3CC(=O)N([C@@H](C)CO)C[C@H]2C)cc1`?
C diff growth: inactive; Pf Dd2 inh: inactive

Screening results: PubChem, Broad Institute
